# Laboratory results reported in article PMC7862700, “An all-to-all approach to the identification of sequence-specific readers for epigenetic DNA modifications on cytosine”.
# What was measured:
# Assay in all cases: DAPPL (digital affinity profiling via proximity ligation, sequencing); 10 mM Tris-HCl pH 7.5, 50 mM NaCl, 1 mM DTT, 4% glycerol, room temperature, 30 min; GST-TFs on glutathione beads, 16-mer random dsDNA library, 0.1% formaldehyde crosslink after washing; high values mean tight binding
# FEV = target: T1, FEV (Homo sapiens, UniProt Q99581 1-238); details: protein: recombinant; tags: N-terminal GST; dsDNA, one strand shown
# T1 sequence: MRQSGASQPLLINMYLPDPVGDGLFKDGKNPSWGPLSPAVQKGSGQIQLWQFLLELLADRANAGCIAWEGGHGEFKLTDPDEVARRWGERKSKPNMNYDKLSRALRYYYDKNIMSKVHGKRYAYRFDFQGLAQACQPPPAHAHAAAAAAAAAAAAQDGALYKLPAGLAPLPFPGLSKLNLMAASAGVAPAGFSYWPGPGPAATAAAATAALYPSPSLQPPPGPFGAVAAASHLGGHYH
# Method in brief: (§1)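 Pools of DNA-barcoded human transcription factors, expressed in yeast as GST fusions on glutathione beads and combined with a tag-only sample, were incubated with 200 nmole of a 16-mer random double-stranded DNA library. Incubation took 30 min at room temperature in Tris/NaCl/DTT/glycerol buffer and was followed by washing, 0.1% formaldehyde crosslinking, proximity ligation (BsaI/T4 ligase, 1 h, 37 °C), PCR amplification and sequencing on an Illumina NextSeq500. Binding signal is the ratio of a hexamer's read frequency for a factor to its frequency for the tag-only sample.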
# ETV5 = ETV5 (Homo sapiens, UniProt P41161 1-510); details: protein: recombinant; tags: N-terminal GST; dsDNA, one strand shown
# Sequence of ETV5 (P41161 whole entry): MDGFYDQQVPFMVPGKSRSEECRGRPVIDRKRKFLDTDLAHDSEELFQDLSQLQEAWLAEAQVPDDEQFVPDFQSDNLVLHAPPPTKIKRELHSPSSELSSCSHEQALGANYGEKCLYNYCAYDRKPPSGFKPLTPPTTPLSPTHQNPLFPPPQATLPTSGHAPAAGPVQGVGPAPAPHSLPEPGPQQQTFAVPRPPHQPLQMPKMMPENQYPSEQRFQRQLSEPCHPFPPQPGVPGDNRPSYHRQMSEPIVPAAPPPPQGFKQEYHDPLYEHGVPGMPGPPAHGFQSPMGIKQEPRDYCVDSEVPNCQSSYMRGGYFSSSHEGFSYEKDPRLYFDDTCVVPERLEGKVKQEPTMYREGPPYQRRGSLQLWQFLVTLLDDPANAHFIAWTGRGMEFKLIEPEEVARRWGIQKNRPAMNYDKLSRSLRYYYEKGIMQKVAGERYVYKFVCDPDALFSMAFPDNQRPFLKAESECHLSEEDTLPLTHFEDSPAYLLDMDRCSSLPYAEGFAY
# Method in brief: as §1
# HSF1 = HSF1 (Homo sapiens, UniProt Q00613 1-529); details: protein: recombinant; tags: N-terminal GST; chain copies: 3; dsDNA, one strand shown
# Sequence of HSF1 (Q00613 whole entry): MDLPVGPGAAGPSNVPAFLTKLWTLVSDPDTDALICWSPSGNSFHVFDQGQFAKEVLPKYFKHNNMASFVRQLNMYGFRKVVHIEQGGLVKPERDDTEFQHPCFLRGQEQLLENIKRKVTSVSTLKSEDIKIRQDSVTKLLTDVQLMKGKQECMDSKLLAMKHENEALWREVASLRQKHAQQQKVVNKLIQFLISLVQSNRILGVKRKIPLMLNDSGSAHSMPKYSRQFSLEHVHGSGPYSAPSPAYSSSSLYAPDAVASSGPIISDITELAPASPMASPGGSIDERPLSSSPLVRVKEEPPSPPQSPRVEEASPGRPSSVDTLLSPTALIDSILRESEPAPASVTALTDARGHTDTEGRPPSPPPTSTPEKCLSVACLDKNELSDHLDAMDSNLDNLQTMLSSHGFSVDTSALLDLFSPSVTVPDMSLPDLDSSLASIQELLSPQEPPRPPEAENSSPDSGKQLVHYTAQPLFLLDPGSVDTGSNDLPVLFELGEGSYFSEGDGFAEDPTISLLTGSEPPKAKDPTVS
# Method in brief: as §1
# SPIC = target: T2, SPIC (Homo sapiens, UniProt Q8N5J4 1-248); details: protein: recombinant; tags: N-terminal GST; dsDNA, one strand shown
# T2 sequence: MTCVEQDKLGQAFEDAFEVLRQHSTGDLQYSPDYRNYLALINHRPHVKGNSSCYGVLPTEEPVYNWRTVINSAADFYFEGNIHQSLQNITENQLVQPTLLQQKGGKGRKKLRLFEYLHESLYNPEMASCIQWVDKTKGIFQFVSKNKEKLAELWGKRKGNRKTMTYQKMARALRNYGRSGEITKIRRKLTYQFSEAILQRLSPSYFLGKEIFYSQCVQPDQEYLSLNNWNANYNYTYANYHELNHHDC
# Method in brief: as §1
# ELF4 = ELF4 (Homo sapiens, UniProt Q99607 1-663); details: protein: recombinant; tags: N-terminal GST; dsDNA, one strand shown
# Sequence of ELF4 (Q99607 whole entry): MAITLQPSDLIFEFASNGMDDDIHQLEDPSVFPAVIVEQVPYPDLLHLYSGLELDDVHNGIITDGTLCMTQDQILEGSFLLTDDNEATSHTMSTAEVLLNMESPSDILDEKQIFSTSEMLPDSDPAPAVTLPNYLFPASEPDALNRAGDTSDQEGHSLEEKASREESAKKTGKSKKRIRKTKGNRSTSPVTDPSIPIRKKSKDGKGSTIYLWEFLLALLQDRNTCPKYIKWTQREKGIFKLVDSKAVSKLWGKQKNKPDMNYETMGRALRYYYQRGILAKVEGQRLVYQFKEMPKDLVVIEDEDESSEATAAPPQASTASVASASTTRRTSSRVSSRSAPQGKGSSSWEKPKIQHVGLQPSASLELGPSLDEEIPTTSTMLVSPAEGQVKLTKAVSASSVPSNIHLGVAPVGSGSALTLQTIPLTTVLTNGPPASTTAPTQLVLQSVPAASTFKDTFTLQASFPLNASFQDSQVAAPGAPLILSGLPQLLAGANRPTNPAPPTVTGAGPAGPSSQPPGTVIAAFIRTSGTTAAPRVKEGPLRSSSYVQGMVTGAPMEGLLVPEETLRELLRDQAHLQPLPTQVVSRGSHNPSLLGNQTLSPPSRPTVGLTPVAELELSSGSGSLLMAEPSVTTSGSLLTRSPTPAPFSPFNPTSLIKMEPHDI
# Method in brief: as §1
# ELK4 = target: T3, ELK4 (Homo sapiens, UniProt P28324-2 1-405); details: protein: recombinant; tags: N-terminal GST; dsDNA, one strand shown
# T3 sequence: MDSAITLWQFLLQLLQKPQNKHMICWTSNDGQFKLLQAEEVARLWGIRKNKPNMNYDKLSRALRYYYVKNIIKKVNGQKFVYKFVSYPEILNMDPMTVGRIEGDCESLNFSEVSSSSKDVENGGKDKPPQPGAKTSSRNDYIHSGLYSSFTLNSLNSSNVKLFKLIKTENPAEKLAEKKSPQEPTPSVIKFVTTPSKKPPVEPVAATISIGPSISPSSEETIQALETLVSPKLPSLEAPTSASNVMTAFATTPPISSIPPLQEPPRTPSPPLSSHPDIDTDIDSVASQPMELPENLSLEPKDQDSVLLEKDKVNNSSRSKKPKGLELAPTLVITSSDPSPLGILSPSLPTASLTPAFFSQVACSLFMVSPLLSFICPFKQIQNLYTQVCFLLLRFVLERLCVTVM
# Method in brief: as §1
# ETV2 = target: T4, ETV2 (Homo sapiens, UniProt O00321 1-342); details: protein: recombinant; tags: N-terminal GST; dsDNA, one strand shown
# T4 sequence: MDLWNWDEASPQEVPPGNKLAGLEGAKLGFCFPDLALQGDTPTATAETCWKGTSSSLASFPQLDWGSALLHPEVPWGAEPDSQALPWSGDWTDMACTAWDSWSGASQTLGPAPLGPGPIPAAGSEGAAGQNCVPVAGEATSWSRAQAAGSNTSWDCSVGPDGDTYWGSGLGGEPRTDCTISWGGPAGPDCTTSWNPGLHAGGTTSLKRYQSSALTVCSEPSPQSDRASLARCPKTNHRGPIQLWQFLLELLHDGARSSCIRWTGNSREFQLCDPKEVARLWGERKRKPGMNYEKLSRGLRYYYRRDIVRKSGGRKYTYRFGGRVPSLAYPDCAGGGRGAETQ
# Method in brief: as §1
# ELF3 = target: T5, ELF3 (Homo sapiens, UniProt P78545 1-371); details: protein: recombinant; tags: N-terminal GST; dsDNA, one strand shown
# T5 sequence: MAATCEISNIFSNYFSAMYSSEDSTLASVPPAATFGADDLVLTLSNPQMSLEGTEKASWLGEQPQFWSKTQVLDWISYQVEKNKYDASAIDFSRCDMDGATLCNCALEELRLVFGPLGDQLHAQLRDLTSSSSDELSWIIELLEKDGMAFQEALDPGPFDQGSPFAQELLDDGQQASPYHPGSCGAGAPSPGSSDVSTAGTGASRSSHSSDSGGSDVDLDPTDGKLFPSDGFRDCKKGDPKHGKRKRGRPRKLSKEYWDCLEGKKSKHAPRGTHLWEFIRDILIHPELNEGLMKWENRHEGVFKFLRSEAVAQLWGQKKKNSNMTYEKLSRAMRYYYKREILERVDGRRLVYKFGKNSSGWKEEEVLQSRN
# Method in brief: as §1
# CRX = CRX (Homo sapiens, UniProt O43186 1-299); details: protein: recombinant; tags: N-terminal GST; dsDNA, one strand shown
# Sequence of CRX (O43186 whole entry): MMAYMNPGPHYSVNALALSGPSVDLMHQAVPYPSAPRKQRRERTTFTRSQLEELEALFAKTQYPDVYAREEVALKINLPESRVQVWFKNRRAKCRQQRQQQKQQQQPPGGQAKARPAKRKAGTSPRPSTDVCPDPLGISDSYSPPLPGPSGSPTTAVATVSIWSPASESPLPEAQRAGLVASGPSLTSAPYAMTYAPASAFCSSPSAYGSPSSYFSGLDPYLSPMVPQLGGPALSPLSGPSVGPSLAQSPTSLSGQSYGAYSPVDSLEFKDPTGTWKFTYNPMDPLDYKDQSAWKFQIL
# Method in brief: as §1
# ETV1 = ETV1 (Homo sapiens, UniProt P50549 1-477); details: protein: recombinant; tags: N-terminal GST; dsDNA, one strand shown
# Sequence of ETV1 (P50549 whole entry): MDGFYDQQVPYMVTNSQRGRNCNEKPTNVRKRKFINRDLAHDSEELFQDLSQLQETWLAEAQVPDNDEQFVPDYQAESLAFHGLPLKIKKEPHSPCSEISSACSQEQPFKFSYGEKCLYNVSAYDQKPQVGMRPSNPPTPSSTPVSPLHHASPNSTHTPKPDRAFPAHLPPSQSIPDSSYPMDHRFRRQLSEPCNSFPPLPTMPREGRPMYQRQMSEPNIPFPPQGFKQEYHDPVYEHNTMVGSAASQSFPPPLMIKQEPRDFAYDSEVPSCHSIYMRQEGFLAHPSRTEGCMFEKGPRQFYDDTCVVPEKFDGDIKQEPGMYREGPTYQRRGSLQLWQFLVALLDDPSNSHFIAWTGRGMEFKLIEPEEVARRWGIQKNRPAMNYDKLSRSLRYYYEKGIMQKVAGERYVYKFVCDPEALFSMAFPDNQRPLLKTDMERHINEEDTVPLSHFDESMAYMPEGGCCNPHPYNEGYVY
# Method in brief: as §1
# ERF = target: T6, ERF (Homo sapiens, UniProt P50548 1-548); details: protein: recombinant; tags: N-terminal GST; dsDNA, one strand shown
# T6 sequence: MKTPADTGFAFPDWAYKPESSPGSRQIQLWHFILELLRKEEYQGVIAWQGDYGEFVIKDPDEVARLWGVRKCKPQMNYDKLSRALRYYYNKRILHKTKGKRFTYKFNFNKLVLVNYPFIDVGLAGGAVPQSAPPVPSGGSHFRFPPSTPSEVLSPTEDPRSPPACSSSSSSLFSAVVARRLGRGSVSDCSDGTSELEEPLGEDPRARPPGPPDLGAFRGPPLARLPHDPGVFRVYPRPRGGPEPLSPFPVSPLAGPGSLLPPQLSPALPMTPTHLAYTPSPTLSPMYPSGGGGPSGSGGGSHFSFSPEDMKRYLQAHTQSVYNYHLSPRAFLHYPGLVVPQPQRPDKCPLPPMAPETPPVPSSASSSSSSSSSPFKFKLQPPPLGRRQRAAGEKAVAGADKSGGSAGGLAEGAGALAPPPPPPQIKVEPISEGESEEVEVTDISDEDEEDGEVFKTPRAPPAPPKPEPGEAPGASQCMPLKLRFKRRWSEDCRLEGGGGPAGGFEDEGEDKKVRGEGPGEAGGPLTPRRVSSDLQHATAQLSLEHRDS
# Method in brief: as §1
# ETV3L = target: T7, ETV3L (Homo sapiens, UniProt Q6ZN32 1-361); details: protein: recombinant; tags: N-terminal GST; dsDNA, one strand shown
# T7 sequence: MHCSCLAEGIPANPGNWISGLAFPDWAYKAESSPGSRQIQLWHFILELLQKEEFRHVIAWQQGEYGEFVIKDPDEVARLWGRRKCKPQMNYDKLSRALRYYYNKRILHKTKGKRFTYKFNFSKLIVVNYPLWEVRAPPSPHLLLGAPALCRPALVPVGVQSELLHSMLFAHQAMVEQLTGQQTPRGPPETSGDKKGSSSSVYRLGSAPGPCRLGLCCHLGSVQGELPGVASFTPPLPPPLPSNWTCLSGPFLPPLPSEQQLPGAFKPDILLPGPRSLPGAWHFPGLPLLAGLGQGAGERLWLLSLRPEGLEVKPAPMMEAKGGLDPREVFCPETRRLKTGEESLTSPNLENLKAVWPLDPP
# Method in brief: as §1
# ETS2 = target: T8, ETS2 (Homo sapiens, UniProt P15036 1-469); details: protein: recombinant; tags: N-terminal GST; dsDNA, one strand shown
# T8 sequence: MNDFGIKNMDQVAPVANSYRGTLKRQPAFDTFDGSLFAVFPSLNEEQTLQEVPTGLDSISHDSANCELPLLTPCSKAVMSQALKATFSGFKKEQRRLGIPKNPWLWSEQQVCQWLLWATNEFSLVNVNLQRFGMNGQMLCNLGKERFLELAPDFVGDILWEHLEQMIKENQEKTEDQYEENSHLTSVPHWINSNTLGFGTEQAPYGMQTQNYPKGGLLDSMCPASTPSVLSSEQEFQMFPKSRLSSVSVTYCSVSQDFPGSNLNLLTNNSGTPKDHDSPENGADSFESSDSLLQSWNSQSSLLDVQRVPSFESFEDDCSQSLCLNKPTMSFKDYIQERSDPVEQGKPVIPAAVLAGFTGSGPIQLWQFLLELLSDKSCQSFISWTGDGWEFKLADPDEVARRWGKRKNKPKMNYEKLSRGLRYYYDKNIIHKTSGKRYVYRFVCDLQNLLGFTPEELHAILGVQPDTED
# Method in brief: as §1
# SPDEF = target: T9, SPDEF (Homo sapiens, UniProt O95238 1-335); details: protein: recombinant; tags: N-terminal GST; dsDNA, one strand shown
# T9 sequence: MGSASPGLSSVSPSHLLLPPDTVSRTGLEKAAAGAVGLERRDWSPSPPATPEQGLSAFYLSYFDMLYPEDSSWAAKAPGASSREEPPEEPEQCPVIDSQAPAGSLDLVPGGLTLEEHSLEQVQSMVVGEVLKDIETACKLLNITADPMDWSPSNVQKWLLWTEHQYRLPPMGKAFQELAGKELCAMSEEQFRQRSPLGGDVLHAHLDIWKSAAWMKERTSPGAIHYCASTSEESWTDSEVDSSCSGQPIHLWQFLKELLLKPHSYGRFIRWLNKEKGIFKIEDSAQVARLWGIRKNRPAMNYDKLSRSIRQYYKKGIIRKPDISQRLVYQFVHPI
# Method in brief: as §1
# ETV7 = target: T10, ETV7 (Homo sapiens, UniProt Q9Y603 1-341); details: protein: recombinant; tags: N-terminal GST; dsDNA, one strand shown
# T10 sequence: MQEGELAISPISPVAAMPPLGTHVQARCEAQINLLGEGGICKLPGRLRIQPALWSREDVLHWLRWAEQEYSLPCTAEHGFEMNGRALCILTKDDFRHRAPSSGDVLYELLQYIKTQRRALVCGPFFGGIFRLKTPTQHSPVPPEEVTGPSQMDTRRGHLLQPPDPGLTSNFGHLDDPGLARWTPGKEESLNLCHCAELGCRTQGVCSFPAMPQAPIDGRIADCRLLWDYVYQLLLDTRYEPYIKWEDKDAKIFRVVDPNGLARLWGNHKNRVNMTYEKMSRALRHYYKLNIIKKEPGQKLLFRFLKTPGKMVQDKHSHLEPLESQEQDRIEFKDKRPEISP
# Method in brief: as §1
# ELF5 = target: T11, ELF5 (Homo sapiens, UniProt Q9UKW6-2 1-255); details: protein: recombinant; tags: N-terminal GST; dsDNA, one strand shown
# T11 sequence: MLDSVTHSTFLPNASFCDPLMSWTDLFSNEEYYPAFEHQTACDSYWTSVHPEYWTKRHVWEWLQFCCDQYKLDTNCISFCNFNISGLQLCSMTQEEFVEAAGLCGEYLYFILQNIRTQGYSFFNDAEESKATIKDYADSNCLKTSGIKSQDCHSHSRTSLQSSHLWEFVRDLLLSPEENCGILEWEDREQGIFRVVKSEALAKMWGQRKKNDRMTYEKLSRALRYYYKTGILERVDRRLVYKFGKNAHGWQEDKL
# Method in brief: as §1
# ETV3 = target: T12, ETV3 (Homo sapiens, UniProt P41162-2 1-143); details: protein: recombinant; tags: N-terminal GST; dsDNA, one strand shown
# T12 sequence: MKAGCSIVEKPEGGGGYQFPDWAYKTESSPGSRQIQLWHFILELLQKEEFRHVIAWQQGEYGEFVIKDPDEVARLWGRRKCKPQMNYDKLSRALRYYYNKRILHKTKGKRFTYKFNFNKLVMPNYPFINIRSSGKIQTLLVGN
# Method in brief: as §1
# ETV6 = ETV6 (Homo sapiens, UniProt P41212 1-452); details: protein: recombinant; tags: N-terminal GST; dsDNA, one strand shown
# Sequence of ETV6 (P41212 whole entry): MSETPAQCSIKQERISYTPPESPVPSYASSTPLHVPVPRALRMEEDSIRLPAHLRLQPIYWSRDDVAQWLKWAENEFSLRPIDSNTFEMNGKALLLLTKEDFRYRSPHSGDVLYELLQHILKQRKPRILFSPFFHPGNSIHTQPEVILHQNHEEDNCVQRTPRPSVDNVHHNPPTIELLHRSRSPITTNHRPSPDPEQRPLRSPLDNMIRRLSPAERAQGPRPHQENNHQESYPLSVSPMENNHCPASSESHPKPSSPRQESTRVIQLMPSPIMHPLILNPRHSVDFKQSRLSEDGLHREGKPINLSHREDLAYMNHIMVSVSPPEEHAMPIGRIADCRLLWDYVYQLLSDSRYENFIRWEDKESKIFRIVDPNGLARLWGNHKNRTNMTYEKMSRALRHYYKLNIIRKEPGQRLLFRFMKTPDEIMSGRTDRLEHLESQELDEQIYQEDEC
# Method in brief: as §1
sequence,measurement,setting,value
CTTGTG,binding signal,FEV,"1.39 fold enrichment (6-mer frequency, TF over GST control)"
same,binding signal,ETV5,"1.51 fold enrichment (6-mer frequency, TF over GST control)"
same,binding signal,HSF1,"1.25 fold enrichment (6-mer frequency, TF over GST control)"
same,binding signal,SPIC,"1.45 fold enrichment (6-mer frequency, TF over GST control)"
same,binding signal,ELF4,"1.59 fold enrichment (6-mer frequency, TF over GST control)"
same,binding signal,ELK4,"1.26 fold enrichment (6-mer frequency, TF over GST control)"
same,binding signal,ETV2,"1.44 fold enrichment (6-mer frequency, TF over GST control)"
same,binding signal,ELF3,"1.5 fold enrichment (6-mer frequency, TF over GST control)"
same,binding signal,CRX,"1.25 fold enrichment (6-mer frequency, TF over GST control)"
same,binding signal,ETV1,"1.44 fold enrichment (6-mer frequency, TF over GST control)"
same,binding signal,ERF,"1.59 fold enrichment (6-mer frequency, TF over GST control)"
same,binding signal,ETV3L,"1.4 fold enrichment (6-mer frequency, TF over GST control)"
same,binding signal,ETS2,"1.5 fold enrichment (6-mer frequency, TF over GST control)"
same,binding signal,SPDEF,"1.41 fold enrichment (6-mer frequency, TF over GST control)"
same,binding signal,ETV7,"1.41 fold enrichment (6-mer frequency, TF over GST control)"
same,binding signal,ELF5,"1.44 fold enrichment (6-mer frequency, TF over GST control)"
same,binding signal,ETV3,"1.51 fold enrichment (6-mer frequency, TF over GST control)"
same,binding signal,ETV6,"1.22 fold enrichment (6-mer frequency, TF over GST control)"
